According to PubChem BioAssay (NCATS):
Several values for one entry are separate records, joined by “and”; a condition that tells them apart may be missing. Equal values may be shown once. A number with no mark means an inactive call. Inconclusive results are not listed. Where a call stands in place of a potency, no number is given. Activity calls are given as the source filed them. Unless noted, the call rests on the fitted dose curve; in most records, active means well fitted curve in the direction sought with a large enough effect; inconclusive means small, poorly fitted or top-dose-only effect, or another doubt; inactive means no such curve, though single readings can be large; an effect the other way counts as inactive or inconclusive.

Legend:
[1] = test system: Hek293T; experiment: Primary qHTS to identify gynecologic anti-cancer compounds using libraries of approved drugs and bioactive compounds (AID 1345084); details: Gynecologic cancer cell panel viability, ATPlite luminescence, 48 h, control line for the selectivity index; series mostly up to 57.5 µM; further: nearly all actives have a fitted effect of over 55% in size
In short: (§1)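 In this quantitative HTS, cell killing is estimated from loss of ATP-dependent luciferase light. Cells see five compound concentrations over a 48 h exposure.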

[2] = test system: JEG-3; experiment: as above; details: Gynecologic cancer cell panel viability, ATPlite luminescence, 48 h; series mostly up to 57.5 µM
In short: as §1

[3] = test system: OV90; experiment: as above; details: Gynecologic cancer cell panel viability, ATPlite luminescence, 48 h; series mostly up to 57.5 µM
In short: as §1

[4] = test system: PA-1; experiment: as above; details: Gynecologic cancer cell panel viability, ATPlite luminescence, 48 h; series mostly up to 57.5 µM
In short: as §1

[5] = test system: SKOV3; experiment: as above; details: Gynecologic cancer cell panel viability, ATPlite luminescence, 48 h; series mostly up to 57.5 µM
In short: as §1

[6] = test system: Tov-21-G; experiment: as above; details: Gynecologic cancer cell panel viability, ATPlite luminescence, 48 h; series mostly up to 57.5 µM
In short: as §1

[7] = test system: Tov112D; experiment: as above; details: Gynecologic cancer cell panel viability, ATPlite luminescence, 48 h; series mostly up to 57.5 µM
In short: as §1

[8] = Drug repurposing screens with cells derived from glioblastoma tumor samples (AID 1345199); details: GBM patient neurospheres viability, ATP luminescence, 48 h; further: nearly all actives have a fitted effect of over 40% in size; further: potency means the concentration at half of the fitted maximal effect
In short: (§2)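 Four patient lines of CD133+ GBM neurospheres were screened at several concentrations; hits were retested in those lines plus three slower-growing GBM lines, using 48-hour treatment and ATP-based viability.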

[9] = test system: astro; experiment: as above; details: viability, ATP luminescence, 48 h; series mostly up to 45.9 µM
In short: as §2

[10] = biological target: Nuclear receptor subfamily 1 group I member 2 (Rattus norvegicus) (UniProt Q9R1A7); experiment: qHTS assay for small molecule activators of the rat pregnane X receptor (rPXR) signaling pathway (AID 651751; call rule not given here); details: rPXR reporter cells, luciferase (One-Glo), 24 h
[11] = at 45.9 µM (top of the series), tumour line B
[12] = at 45.9 µM (top of the series), tumour line D
[13] = at 46 µM (top of the series), tumour line A
[14] = at 46.1 µM (top of the series), tumour line C

Sequence of Nuclear receptor subfamily 1 group I member 2 (Rattus norvegicus) (Q9R1A7 whole entry, looked up): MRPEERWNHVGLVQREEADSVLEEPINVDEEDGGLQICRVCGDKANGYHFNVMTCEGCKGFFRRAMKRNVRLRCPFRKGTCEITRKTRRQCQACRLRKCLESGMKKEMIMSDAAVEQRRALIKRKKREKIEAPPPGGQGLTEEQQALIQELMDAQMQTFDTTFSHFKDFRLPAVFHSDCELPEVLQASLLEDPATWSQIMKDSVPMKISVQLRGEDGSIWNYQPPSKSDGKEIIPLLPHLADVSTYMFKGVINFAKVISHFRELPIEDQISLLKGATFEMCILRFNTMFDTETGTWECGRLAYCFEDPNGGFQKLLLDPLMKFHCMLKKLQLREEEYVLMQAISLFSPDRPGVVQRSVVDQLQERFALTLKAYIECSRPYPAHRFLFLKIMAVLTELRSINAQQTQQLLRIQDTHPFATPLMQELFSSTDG

Structure (SMILES) | Potency [1] | Potency [2] | Potency [3] | Potency [4] | Potency [5] | Potency [6] | Potency [7] | activity, negative = cell killing [8, 11] | activity, negative = cell killing [8, 12] | activity, negative = cell killing [8, 13] | activity, negative = cell killing [8, 14] | Potency [9] | max response [10] | Potency ([8]; tumour line A) | Potency ([8]; tumour line D)
O=C(c1ccccc1)c1ccccc1 | inactive | inactive | inactive | inactive | inactive | inactive | inactive | 2.19% | 8.55% | -8.04% | -0.361% | inactive | -0.979% and 2.4% | – | –
CCOC(=O)NNc1ccc(N(CC)CC(C)O)nn1 (stereo not given) | inactive | inactive | inactive | inactive | inactive | inactive | inactive | -1.62% | -9.84% | -25.2% | 10.8% | inactive | – | – | –
O=C(O)CCC(=O)OC[C@@H](NC(=O)C(Cl)Cl)[C@H](O)c1ccc([N+](=O)[O-])cc1 | inactive | inactive | inactive | inactive | inactive | inactive | inactive | -13.2% | -13.5% | – | -13.1% | inactive | – | – | –
CCOC(=O)Cn1cccc1-c1nc(-c2ccc(OC)cc2)c(-c2ccc(OC)cc2)s1 | inactive | inactive | inactive | inactive | inactive | inactive | inactive | -12.2% | -21.7% | – | -5.22% | inactive | – | 6.31 µM (active) | –
CC(=O)OCC(=O)Nc1cc(C#N)cc(NC(=O)COC(C)=O)c1Cl | inactive | inactive | inactive | inactive | inactive | inactive | inactive | -11% | -1.03% | – | -3.42% | inactive | – | – | –
CCOC(=O)c1ccc(OCCN2C[C@H](O)[C@@H](O)[C@H](O)[C@H]2CO)cc1 | inactive | inactive | inactive | inactive | inactive | inactive | inactive | 0.0726% | -4.04% | – | 1.63% | inactive | – | – | –
O=C(OCC1(COC(=O)c2cccnc2)CCCC(COC(=O)c2cccnc2)(COC(=O)c2cccnc2)C1O)c1cccnc1 | inactive | inactive | inactive | inactive | inactive | inactive | inactive | -11.6% | -18.7% | – | 2.18% | inactive | – | – | –
CC1(C)S[C@@H]2[C@H](NC(=O)C(c3ccccc3)S(=O)(=O)O)C(=O)N2[C@H]1C(=O)O (stereo not given in full) | inactive | inactive | inactive | inactive | inactive | inactive | inactive | -7.89% | -16.5% | – | 4.53% | inactive | – | – | –
Cc1cccc(N(C)C(=S)Oc2ccc3c(c2)CCC3)c1 | inactive | inactive | inactive | inactive | inactive | inactive | inactive | -19.8% | – | – | – | inactive | – | 17.8 µM (active) | 20 µM (active)
C[C@@]12CCC[C@H]1[C@@H]1CC[C@H]3C[C@@H](O)CC[C@]3(C)[C@H]1CC2 | inactive | inactive | inactive | inactive | inactive | inactive | inactive | -21.2% | – | – | – | inactive | – | 7.08 µM (active) | –
O=C(NN1CCCC1)NS(=O)(=O)c1ccc(Cl)cc1 | inactive | inactive | inactive | inactive | inactive | inactive | inactive | 1.6% | -25.9% | – | 2.27% | inactive | – | – | –
Nc1ccc(O)cc1 | inactive | inactive | inactive | inactive | inactive | inactive | inactive | – | – | – | – | 35.5 µM (active) | 4.17% | – | –
CO/N=C(/C(=O)N[C@@H]1C(=O)N2C(C(=O)OCOC(=O)C(C)(C)C)=C(C)CS[C@H]12)c1csc(N)n1 | inactive | inactive | inactive | inactive | inactive | inactive | inactive | – | – | – | – | inactive | – | – | –
N=C(N)c1ccc(OCCCOc2ccc(C(=N)N)cc2)cc1 | inactive | inactive | inactive | inactive | inactive | – | inactive | – | – | – | – | 11.2 µM (active) | – | – | –
O=C(COCCOCCOCC(=O)Nc1c(I)cc(I)c(C(=O)O)c1I)Nc1c(I)cc(I)c(C(=O)O)c1I | inactive | inactive | inactive | inactive | inactive | inactive | inactive | -4.03% | -4.14% | – | 15.8% | inactive | – | – | –
CN1CCC(=C2c3ccccc3CCc3cccnc32)CC1 | inactive | inactive | inactive | inactive | inactive | – | inactive | -11.9% | -28.7% | – | -24% | inactive | – | 11.2 µM (active) | –
